Experimental findings from PubChem BioAssay are described below.

Calls of active or inactive are those of the source. How the calls were made is not given here.

This assay deals with Pantothenate synthetase (Mycobacterium tuberculosis (strain ATCC 25618 / H37Rv)) (UniProt P9WIL5). The assay can be described thus: Coupled enzyme confirmation of inhibitors against recombinant Mtb PanC (AID 375).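 Further: 0% = full reaction with vehicle and 100% = no enzyme background.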 The conditions noted are these: coupled enzyme assay; at 10 µM, hits give high values.
Chain of Pantothenate synthetase (Mycobacterium tuberculosis (strain ATCC 25618 / H37Rv)) (P9WIL5 whole entry, looked up): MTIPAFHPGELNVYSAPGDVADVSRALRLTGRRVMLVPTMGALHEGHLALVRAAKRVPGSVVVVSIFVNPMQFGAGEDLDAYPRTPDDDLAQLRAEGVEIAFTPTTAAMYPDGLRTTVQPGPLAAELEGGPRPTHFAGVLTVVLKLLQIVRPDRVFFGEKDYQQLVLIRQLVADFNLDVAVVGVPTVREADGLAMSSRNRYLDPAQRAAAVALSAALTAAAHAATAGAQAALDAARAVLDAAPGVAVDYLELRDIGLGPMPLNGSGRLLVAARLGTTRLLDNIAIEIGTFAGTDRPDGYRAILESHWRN
On to `CN(CCNS(=O)(=O)c1ccc2c(c1)oc(=O)n2C)Cc1ccccc1`, for which the inhibition is 0% (inactive). Regarding `O=C(c1ccccc1Br)N1CCN(c2ccccc2)CC1`, the inhibition was 8% (inactive). As for `CCOc1ccccc1C1CC(=O)NC(SCC)=C1C#N` (configuration not stated), the inhibition is 0% (inactive).

On to `CCOc1cc(C2Nc3ccccc3C(=O)N2c2ccccc2OC)ccc1O` (configuration not stated), for which the inhibition is 0% (inactive). Take `Cc1ccccc1CN1CCNC1=O`: the inhibition was 0% (inactive).

As for `Cc1cc(C)n2cc(CSc3nnnn3C)nc2n1`, the inhibition was 0% (inactive). In the case of `COC(=O)C(C)Sc1nc2c(c(=O)n1-c1ccccc1)SCC2` (configuration not stated) it was 0% (inactive).

For the compound `COc1ccc(C2C(C(C)=O)=C(C)N=c3s/c(=C\c4ccc5c(c4)OCO5)c(=O)n32)c(OC)c1` (configuration not stated), the inhibition was 0% (inactive). Next, `Cc1ccc(C)c(SCC(=O)Nc2nnc(-c3ccccc3)o2)c1`: 10% (inactive).

Take `COc1ccc(CC(NC(C)=O)C(=O)NC2CCN(c3nc(C)cc(C)c3C#N)CC2)c(OC)c1` (configuration not stated): the inhibition was 0% (inactive). As to `O=C1NC(=O)C(CC(=O)N(Cc2ccco2)C2(C(=O)NC3CCCC3)CCCCC2)N1` (configuration not stated), the inhibition was 0% (inactive). `CCOc1ccc(N2C(=O)CC(N3CC(C)OC(C)C3)C2=O)cc1` (configuration not stated): the inhibition was 0% (inactive). In the case of `CCOC(=O)N1CCC(NC(=O)c2ccc(CS(=O)(=O)c3c(Cl)cccc3Cl)o2)CC1` it was 0% (inactive). For `COc1ccc(Cl)c(NC(=O)NCCN2CCN(c3ccccc3)CC2)c1`, the inhibition is 0% (inactive). As to `Cc1cc2oc(C(=O)NC3CCS(=O)(=O)C3)c(C)c2cc1C` (configuration not stated), the inhibition is 0% (inactive). `O=C(OCc1nnc(-c2ccccc2)o1)C1=COCCO1`: the inhibition was 0% (inactive). For `COc1ccccc1Nc1ncnc2c1cnn2-c1cccc(C)c1`, the inhibition is 0% (inactive).
